According to PubChem BioAssay (EPA / NIEHS):
Inconclusive results are not listed. Active and inactive are the calls of the source. How the source made its calls, unless noted: active means hit-call score of the fitted dose curve at least 0.9, where 1 is the maximum; inactive means score below 0.9.

Experiments:
[1] = target: Oxysterols receptor LXR-alpha (Homo sapiens) (UniProt Q13133); assay: ATG_LXRa_TRANS: Attagene TRANS-FACTORIAL HepG2 Assay for human Liver X Receptor alpha (LXRa) (AID 2282980; active means hit-call score of the fitted dose curve at least 0.9, where 1 is the maximum); details: HepG2 Attagene TRANS reporter, LXRa transactivation
Sequence of Oxysterols receptor LXR-alpha (Homo sapiens) (Q13133 whole entry, looked up, the tested form may be a part): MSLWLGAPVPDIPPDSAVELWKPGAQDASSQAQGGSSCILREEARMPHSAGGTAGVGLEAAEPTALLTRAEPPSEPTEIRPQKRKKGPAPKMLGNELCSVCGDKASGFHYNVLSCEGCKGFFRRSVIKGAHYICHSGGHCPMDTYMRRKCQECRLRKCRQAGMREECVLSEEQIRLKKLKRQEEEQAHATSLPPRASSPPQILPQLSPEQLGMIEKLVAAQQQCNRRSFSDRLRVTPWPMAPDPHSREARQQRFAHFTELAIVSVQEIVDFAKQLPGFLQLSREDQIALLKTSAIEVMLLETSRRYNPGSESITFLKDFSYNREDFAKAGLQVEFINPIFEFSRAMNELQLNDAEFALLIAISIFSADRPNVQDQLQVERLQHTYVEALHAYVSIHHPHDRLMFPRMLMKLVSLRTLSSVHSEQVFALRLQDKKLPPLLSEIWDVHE
Outline: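 Read-out: reporter transcript levels by RT-PCR plus capillary electrophoresis, fluorescence intensity. Transiently transfected HepG2, exogenous NR-GAL4 chimera, GAL4-UAS reporters; 24 h compound exposure. Activity = increase over DMSO negative control.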

[2] = ATG_M_32_TRANS: Attagene TRANS-FACTORIAL HepG2 Assay for M32 Transcription Factor (Internal Marker) (AID 2282984; active means hit-call score of the fitted dose curve at least 0.9, where 1 is the maximum); details: HepG2 Attagene TRANS M32 internal marker reporter
Outline: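 Human hepatoma HepG2, transient MRTU transfection, 24 h treatment. RNA → RT-PCR → fluorescent primer extension → HpaI digest (2 h, 37 C) → CE. Positive-direction fit vs DMSO.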

[3] = target: Transcriptional activator Myb (Homo sapiens) (UniProt P10242); assay: ATG_Myb_CIS: Attagene CIS-FACTORIAL HepG2 Assay for human Myeloblastosis (Myb) Proto-Oncogene Transcription Factor (AID 2282986); details: HepG2 Attagene CIS-FACTORIAL Myb reporter transcription; actives raise or lower the signal
Sequence of Transcriptional activator Myb (Homo sapiens) (P10242 whole entry, looked up): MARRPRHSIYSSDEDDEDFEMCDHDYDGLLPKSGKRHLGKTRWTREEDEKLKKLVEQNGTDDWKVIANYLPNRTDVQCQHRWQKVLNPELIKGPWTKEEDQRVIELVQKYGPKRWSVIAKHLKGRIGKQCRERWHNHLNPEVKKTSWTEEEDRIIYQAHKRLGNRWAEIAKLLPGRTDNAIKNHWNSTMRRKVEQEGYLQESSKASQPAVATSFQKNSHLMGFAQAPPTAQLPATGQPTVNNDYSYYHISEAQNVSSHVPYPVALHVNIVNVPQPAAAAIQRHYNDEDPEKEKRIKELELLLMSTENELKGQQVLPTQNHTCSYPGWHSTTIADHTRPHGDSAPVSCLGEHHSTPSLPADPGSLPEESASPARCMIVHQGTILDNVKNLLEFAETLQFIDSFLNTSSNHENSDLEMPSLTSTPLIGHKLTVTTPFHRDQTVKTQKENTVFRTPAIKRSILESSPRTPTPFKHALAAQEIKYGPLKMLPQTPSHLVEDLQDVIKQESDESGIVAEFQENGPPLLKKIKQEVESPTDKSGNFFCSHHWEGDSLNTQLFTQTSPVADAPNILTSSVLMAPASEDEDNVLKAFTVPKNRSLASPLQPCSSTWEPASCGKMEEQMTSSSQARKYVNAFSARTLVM
Outline: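 Reporter transcript levels, quantified by fluorescent RT-PCR and capillary electrophoresis, serve as the read-out. Transfected HepG2 cells carrying cis-promoter reporter units are dosed for 24 hours, and curves are fitted bidirectionally against DMSO controls.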

[4] = ATG_NFI_CIS: Attagene CIS-FACTORIAL HepG2 Assay for human Nuclear Factor I (NFI) (AID 2282989); details: HepG2 cis-regulatory reporter, NFI response element transcription; actives raise or lower the signal
Outline: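 Endogenous TF activity in HepG2 cells transiently transfected with cis-element-driven multiplexed reporter units, read 24 h after dosing. Reporter mRNA quantified by RT-PCR, 6-FAM labelling, HpaI digestion and capillary electrophoresis; bidirectional fit versus DMSO.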

[5] = target: Myc proto-oncogene protein (Homo sapiens) (UniProt P01106); assay: ATG_Myc_CIS: Attagene CIS-FACTORIAL HepG2 Assay for human Myelocytomatosis (Myc) Proto-Oncogene Transcription Factor (AID 2282990); details: HepG2, Attagene cis-reporter transcription factor activity; actives raise or lower the signal
Sequence of Myc proto-oncogene protein (Homo sapiens) (P01106 whole entry, looked up): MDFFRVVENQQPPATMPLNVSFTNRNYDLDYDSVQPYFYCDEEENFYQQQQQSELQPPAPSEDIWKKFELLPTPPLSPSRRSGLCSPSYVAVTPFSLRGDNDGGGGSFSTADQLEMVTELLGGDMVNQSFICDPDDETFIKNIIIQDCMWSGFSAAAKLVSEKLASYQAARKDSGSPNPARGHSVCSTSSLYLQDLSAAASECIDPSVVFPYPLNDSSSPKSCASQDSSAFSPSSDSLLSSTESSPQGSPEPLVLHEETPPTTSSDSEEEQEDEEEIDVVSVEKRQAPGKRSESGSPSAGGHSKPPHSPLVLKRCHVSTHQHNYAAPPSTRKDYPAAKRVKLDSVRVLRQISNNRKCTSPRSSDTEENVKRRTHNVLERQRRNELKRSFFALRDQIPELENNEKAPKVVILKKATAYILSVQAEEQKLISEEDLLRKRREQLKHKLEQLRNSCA
Outline: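 HepG2 cells transiently transfected with multiple cis-promoter-driven reporter transcription units, so endogenous TF activity is read. After 24 h compound exposure, reporter mRNA was quantified by RT-PCR, 6-FAM labelling, HpaI digestion and capillary electrophoresis; bidirectional fit versus DMSO.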

[6] = ATG_NRF2_ARE_CIS: Attagene CIS-FACTORIAL HepG2 Assay for human Nuclear Factor Erythroid 2 Related Factor 2 (NFR2) response to Antioxidant Response Elements (ARE) (AID 2282992); details: HepG2 Attagene ARE/NRF2 reporter, transcription factor activity; actives raise or lower the signal;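 on AC50: reporter mRNA level measured by RT-PCR and capillary electrophoresis fluorescence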
Outline: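 HepG2 cells transiently transfected with multiplexed cis-element reporter constructs, 24 h after chemical dosing; reporter mRNA quantified by RT-PCR, fluorescent primer extension, HpaI digestion and capillary electrophoresis. Bidirectional fit relative to DMSO.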

[7] = ATG_Oct_MLP_CIS: Attagene CIS-FACTORIAL HepG2 Assay for human Octamer-Binding Transcription Factor (Oct) (AID 2282993); details: HepG2 Attagene cis-factorial Oct reporter, mRNA; actives raise or lower the signal
Outline: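 HepG2 cells transiently transfected with cis-element-driven reporter transcription units (endogenous TF activity); 24 h compound exposure. Reporter mRNA quantified by RT-PCR, 6-FAM labelling, HpaI digestion and capillary electrophoresis; bidirectional fit versus DMSO baseline.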

[8] = target: Oxysterols receptor LXR-beta (Homo sapiens) (UniProt P55055); assay: ATG_LXRb_TRANS: Attagene TRANS-FACTORIAL HepG2 Assay for human Liver X Receptor beta (LXRb) (AID 2282981; active means hit-call score of the fitted dose curve at least 0.9, where 1 is the maximum); details: HepG2 Attagene TRANS GAL4-LXRb reporter, mRNA
Sequence of Oxysterols receptor LXR-beta (Homo sapiens) (P55055 whole entry, looked up, the tested form may be a part): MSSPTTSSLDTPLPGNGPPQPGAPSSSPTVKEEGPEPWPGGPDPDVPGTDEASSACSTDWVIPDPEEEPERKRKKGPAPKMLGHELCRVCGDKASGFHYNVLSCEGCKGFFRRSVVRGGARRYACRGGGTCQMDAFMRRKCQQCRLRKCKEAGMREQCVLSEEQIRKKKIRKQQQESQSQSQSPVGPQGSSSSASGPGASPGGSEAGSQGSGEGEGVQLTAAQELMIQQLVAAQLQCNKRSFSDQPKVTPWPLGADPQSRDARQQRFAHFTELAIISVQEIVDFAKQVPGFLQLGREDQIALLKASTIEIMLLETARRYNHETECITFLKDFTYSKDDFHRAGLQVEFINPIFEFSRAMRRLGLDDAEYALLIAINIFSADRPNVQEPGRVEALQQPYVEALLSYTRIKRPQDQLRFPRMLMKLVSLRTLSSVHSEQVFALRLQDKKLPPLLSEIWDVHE
Outline: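 In this TRANS format, exogenous chimeric NR-Gal4 protein activity, not endogenous factors, drives reporter expression in transfected human HepG2 cells. Exposure lasted 24 h; reporter mRNA was read by fluorescent capillary electrophoresis.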

[9] = ATG_M_06_TRANS: Attagene TRANS-FACTORIAL HepG2 Assay for M06 Transcription Factor (Internal Marker) (AID 2282983; active means hit-call score of the fitted dose curve at least 0.9, where 1 is the maximum); details: HepG2 Attagene TRANS M06 internal marker reporter
Outline: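 After a 24 h chemical treatment of transfected HepG2, RNA underwent DNase I treatment, reverse transcription and reporter-specific PCR; labelled, HpaI-digested products were sized by capillary electrophoresis. Signal increase relative to DMSO defined activity.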

[10] = target: Nuclear receptor subfamily 4 group A member 2 (Homo sapiens) (UniProt P43354); assay: ATG_NURR1_TRANS: Attagene TRANS-FACTORIAL HepG2 Assay for human Nuclear Receptor Related Protein 1 (NURR1) (AID 2282985; active means hit-call score of the fitted dose curve at least 0.9, where 1 is the maximum); details: HepG2 Attagene TRANS reporter, mRNA readout
Sequence of Nuclear receptor subfamily 4 group A member 2 (Homo sapiens) (P43354 whole entry, looked up): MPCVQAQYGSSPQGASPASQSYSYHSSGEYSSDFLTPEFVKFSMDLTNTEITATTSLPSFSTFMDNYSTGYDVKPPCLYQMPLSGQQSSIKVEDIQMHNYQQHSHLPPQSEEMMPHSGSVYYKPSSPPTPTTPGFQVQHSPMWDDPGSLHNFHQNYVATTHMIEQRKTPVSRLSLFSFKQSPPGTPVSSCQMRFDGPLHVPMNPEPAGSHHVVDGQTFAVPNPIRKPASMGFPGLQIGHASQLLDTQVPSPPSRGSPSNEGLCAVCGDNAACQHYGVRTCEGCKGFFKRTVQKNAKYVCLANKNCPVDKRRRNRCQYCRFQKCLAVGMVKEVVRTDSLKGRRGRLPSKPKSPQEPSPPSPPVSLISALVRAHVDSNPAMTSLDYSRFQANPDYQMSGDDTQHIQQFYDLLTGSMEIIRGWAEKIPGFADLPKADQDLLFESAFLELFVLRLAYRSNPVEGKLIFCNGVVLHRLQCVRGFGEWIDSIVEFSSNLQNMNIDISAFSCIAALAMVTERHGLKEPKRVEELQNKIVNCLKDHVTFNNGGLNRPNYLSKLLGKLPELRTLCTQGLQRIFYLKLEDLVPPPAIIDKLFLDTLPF
Outline: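 After 24 h chemical dosing, total RNA from transiently transfected HepG2 cells was reverse-transcribed and reporter cDNA PCR-amplified, FAM-labelled and analysed by capillary electrophoresis. Activity fitted in positive direction, DMSO as negative control.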

[11] = target: Nuclear respiratory factor 1 (Homo sapiens) (UniProt Q16656); assay: ATG_NRF1_CIS: Attagene CIS-FACTORIAL HepG2 Assay for human Nuclear Respiratory Factor 1 (NRF1) Orphan Gene (AID 2282987); details: HepG2 NRF1 cis-element reporter, Attagene multiplex; actives raise or lower the signal
Sequence of Nuclear respiratory factor 1 (Homo sapiens) (Q16656 whole entry, looked up): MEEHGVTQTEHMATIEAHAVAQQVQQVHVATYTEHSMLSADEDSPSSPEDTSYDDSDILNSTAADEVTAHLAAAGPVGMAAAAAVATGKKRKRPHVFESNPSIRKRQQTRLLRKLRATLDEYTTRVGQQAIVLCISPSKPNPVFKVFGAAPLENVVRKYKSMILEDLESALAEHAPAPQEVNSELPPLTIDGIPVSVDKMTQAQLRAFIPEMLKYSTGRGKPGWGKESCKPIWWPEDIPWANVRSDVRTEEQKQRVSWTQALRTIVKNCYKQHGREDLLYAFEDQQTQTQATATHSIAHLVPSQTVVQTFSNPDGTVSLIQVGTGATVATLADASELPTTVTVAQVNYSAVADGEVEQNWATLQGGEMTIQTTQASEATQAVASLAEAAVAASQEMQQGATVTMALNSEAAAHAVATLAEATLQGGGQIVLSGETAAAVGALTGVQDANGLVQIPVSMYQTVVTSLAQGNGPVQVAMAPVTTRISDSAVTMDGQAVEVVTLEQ
Outline: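 Multiplexed cis-reporter assay, HepG2 cells, 24 h treatment. Total RNA → oligo(dT) RT → PCR with reporter-specific primers → 6-FAM primer extension → HpaI cut → CE. Bidirectional fit vs DMSO.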

[12] = ATG_NF_kB_CIS: Attagene CIS-FACTORIAL HepG2 Assay for human Nuclear Factor Kappa B (NF-kB) (AID 2282991); details: HepG2 Attagene cis-factorial NF-kB reporter mRNA; actives raise or lower the signal
Outline: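 Transient MRTU transfection of human HepG2 liver cells → 24 h chemical exposure → total RNA, oligo(dT) RT → PCR, 6-FAM primer extension, HpaI digest 2 h 37 C → CE fragment analysis. Bidirectional fitting, DMSO negative control.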

[13] = target: Cellular tumor antigen p53 (Homo sapiens) (UniProt P04637); assay: ATG_p53_CIS: Attagene CIS-FACTORIAL HepG2 Assay for human p53 Transcription Factor (AID 2282994); details: HepG2 p53 cis-element reporter, Attagene mRNA; actives raise or lower the signal
Sequence of Cellular tumor antigen p53 (Homo sapiens) (P04637 whole entry, looked up): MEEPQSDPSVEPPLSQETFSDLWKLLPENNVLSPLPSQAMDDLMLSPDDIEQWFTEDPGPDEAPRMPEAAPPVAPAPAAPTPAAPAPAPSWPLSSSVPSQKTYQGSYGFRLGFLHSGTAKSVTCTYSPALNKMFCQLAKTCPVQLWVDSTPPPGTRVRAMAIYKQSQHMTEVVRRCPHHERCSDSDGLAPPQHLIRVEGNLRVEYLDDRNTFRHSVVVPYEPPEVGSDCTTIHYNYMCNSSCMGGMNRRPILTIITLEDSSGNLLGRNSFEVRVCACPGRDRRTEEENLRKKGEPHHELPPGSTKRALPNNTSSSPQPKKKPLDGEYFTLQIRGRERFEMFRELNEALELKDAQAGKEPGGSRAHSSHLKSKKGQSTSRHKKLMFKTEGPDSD
Outline: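 HepG2 cells transiently transfected with cis-regulated multiple reporter transcription units, dosed 24 h. Reporter mRNA measured by RT-PCR, 6-FAM primer extension, HpaI digestion and capillary electrophoresis; bidirectional fit relative to DMSO.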

[14] = target: Hepatocyte nuclear factor 4-alpha (Homo sapiens) (UniProt P41235); assay: ATG_HNF4a_TRANS: Attagene TRANS-FACTORIAL HepG2 Assay for human Hepatocyte Nuclear Factor 4 alpha (HNF4a) (AID 2282982; active means hit-call score of the fitted dose curve at least 0.9, where 1 is the maximum); details: HepG2 HNF4a transactivation reporter, mRNA readout
Sequence of Hepatocyte nuclear factor 4-alpha (Homo sapiens) (P41235 whole entry, looked up, the tested form may be a part): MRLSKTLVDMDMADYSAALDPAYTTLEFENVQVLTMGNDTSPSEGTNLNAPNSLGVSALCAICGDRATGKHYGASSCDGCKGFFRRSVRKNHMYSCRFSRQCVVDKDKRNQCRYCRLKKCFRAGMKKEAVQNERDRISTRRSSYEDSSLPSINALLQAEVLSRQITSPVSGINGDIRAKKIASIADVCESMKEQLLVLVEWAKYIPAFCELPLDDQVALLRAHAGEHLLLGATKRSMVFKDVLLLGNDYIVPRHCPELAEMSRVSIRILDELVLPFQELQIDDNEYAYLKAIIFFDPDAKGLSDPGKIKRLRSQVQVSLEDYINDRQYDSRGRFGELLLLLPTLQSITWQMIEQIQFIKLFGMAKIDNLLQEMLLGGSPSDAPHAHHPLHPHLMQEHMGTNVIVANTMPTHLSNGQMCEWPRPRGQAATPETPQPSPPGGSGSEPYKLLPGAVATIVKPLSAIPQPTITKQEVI
Outline: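 Cells used were human HepG2, transiently carrying GAL4-UAS reporter units read out against exogenous NR-GAL4 chimeras. Reporter transcript levels after 24 h dosing were quantified by fluorescent RT-PCR and capillary electrophoresis.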

[15] = BSK_3C_TissueFactor: BioMAP Diversity Plus: 3C Assay for Tissue Factor Biomarker Activity (AID 2282997); details: BioMAP 3C HUVEC, tissue factor biomarker readout; actives raise or lower the signal
Outline: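 Human vascular primary cells (umbilical vein endothelium) received test chemical; Tissue Factor was determined by ELISA at 24 h, and both gain and loss of signal versus DMSO were fitted.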

[16] = BSK_3C_uPAR: BioMAP Diversity Plus: 3C Assay for Urokinase-type plasminogen activator receptor (uPAR) Biomarker Activity (AID 2282998); details: BioMAP 3C HUVEC, uPAR biomarker ELISA; actives raise or lower the signal
Outline: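 Primary human umbilical vein endothelial cells, 3C system; surface uPAR measured by ELISA 24 h after dosing. Cytotoxicity via SRB total protein in parallel cultures; bidirectional fit against DMSO.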

[17] = BSK_3C_VCAM1: BioMAP Diversity Plus: 3C Assay for Vascular cell adhesion molecule 1 (VCAM1) Biomarker Activity (AID 2282999); details: BioMAP 3C HUVEC, VCAM1 ELISA, cytokine-stimulated; actives raise or lower the signal
Outline: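 Human umbilical vein endothelial cells were dosed with compound for 24 h, after which cell-surface VCAM-1 was quantified by ELISA. Bidirectional curve fitting used DMSO as negative control and activity baseline.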

[18] = BSK_4H_Eotaxin3: BioMAP Diversity Plus: 4H Assay for Eotaxin 3 Biomarker Activity (AID 2283000); details: primary human endothelial cells (HUVEC); actives raise or lower the signal;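 further: CCL26 protein level quantified by ELISA in parallel with SRB cytotoxicity check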
Outline: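 Readout is Eotaxin-3 (CCL26) level by ELISA in primary human umbilical vein endothelial cells harvested 24 h after chemical exposure; activity fitted in both directions against DMSO control.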

Measured: AC50

Cc1ccc(C=O)s1
inactive: [1] | [2] | [3] | [4] | [5] | [6] | [7]

COC(C)CCO (configuration not stated)
inactive: [8] | [9] | [10] | [3] | [11] | [4] | [5] | [12]
active: [1] 27.7 µM | [6] 63.3 µM | [7] 151 µM | [13] 162 µM

COc1ccc(NC(=O)CC(C)=O)cc1
not listed: [7] | [8] | [12] | [15] | [16] | [17] | [18]
inactive: all other assays above

CCCCOCCOCCOCCOCCO
not listed: [8] | [12] | [13] | [15] | [16] | [17] | [18]
inactive: all other assays above

CCn1c2ccccc2c2cc(N)ccc21
active: [6] 26.4 µM | [16] 1.82 µM
not listed: [8] | [11] | [14]
inactive: all other assays above

CCCC1CCC(=O)O1 (configuration not stated)
inactive: [1] | [9] | [10] | [3] | [11] | [4] | [5] | [6] | [13]

CC(C)=CCCC(C)=CCCC(C)=CCO
inactive: [1] | [8] | [2] | [10] | [3] | [4] | [5] | [13]
active: [6] 18.8 µM

NNc1nc(-c2ccc(N)cc2)cs1
not listed: [1] | [10] | [15] | [16] | [17] | [18]
inactive: all other assays above

C=CC(C)(CCC=C(C)C)OC=O (configuration not stated)
active: [6] 153 µM
not listed: [1] | [10] | [12] | [15] | [16] | [17] | [18]
inactive: all other assays above
